# Only some compounds are listed: those with a hit (about 4.6% of all), similar ones and a draw of the others.
# HSF1 inhib: HSF1 inhibition; activity change, negative = inhibition, % at 7.5 µM (by protocol); AID 2098; actives 0.77% (n = 300,000); NIH3T3-HGL HSE-luciferase, MG132-induced, luminescence 8 h; hits give low values;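 active means more than half of replicate wells show activity change below -50%, luminescence cut by over half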;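 further: luciferase reports HSF-1 transcriptional activity via heat shock element; 0% = median of DMSO wells and -100% = zero luminescence signal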
# GAA850 FXN act: increases GAA850 frataxin promoter reporter activity | HEK293 lucGAA850 FXN promoter luciferase reporter, 24 h; percent of 10 µM SAHA response | activation, % at 6 µM | actives 0.56% (n = 360,000);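 active means activation above the average of all compounds screened plus 3 SD, cutoff fixed separately per campaign, cut at about 7.5% in these data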;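 further: 0% = DMSO wells and 100% = 10 µM SAHA wells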
# HSF1 activator: increases HSF-1 driven luciferase reporter signal | NIH3T3-HGL HSF-1 luciferase reporter, MG132, 8 h; 100% = twice DMSO control signal | activation, % at 9 µM | actives 1.7% (n = 300,000) | AID 504408;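 active means mean replicate activation of at least 50% with a set share of replicates each reaching 50%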;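 further: 0% = median of the neutral control wells and 100% = twice that signal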
# AHR act: human AHR activation; AHR-responsive luciferase reporter cells, luminescence; activation, % at 5 µM; P35869; AID 2796; actives 2.5% (n = 320,000); in the data active means activation above about 47%;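 further: 0% = vehicle wells and 100% = reference agonist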
# Target sequence (P35869 whole entry, looked up): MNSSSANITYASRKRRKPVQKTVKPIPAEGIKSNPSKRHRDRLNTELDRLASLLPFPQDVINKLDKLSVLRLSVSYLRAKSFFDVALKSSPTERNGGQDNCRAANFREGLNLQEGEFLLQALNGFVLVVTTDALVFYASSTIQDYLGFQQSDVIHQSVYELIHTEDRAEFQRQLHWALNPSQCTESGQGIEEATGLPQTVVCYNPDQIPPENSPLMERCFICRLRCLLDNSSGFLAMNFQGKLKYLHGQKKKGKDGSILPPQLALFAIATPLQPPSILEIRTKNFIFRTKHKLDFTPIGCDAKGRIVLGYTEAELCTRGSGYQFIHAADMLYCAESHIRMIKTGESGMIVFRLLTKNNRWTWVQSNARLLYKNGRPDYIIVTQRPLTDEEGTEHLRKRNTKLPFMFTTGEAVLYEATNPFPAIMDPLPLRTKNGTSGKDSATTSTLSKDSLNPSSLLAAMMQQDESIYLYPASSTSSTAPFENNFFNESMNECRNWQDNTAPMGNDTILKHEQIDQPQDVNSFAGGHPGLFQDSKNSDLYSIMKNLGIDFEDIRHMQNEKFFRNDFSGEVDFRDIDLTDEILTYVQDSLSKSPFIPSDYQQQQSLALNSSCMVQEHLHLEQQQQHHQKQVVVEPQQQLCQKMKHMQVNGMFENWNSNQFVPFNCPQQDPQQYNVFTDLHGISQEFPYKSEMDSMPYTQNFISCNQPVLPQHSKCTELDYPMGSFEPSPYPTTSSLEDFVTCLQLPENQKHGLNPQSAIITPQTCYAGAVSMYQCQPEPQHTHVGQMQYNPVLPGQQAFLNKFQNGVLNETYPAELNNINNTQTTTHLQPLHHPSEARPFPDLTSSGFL
# An asterisk follows results filed as active; · = no result shown.
SMILES,HSF1 inhib,GAA850 FXN act,HSF1 activator,AHR act
COc1ccccc1NCCC(=O)OCC(=O)NC1CC1,·,2,·,-2
CCOc1ccccc1Nc1nc(-c2sc(NC(=O)c3ccccc3)nc2C)cs1,-12,·,-32,72*
CCOC(=O)C1=C(C)N=c2s/c(=C/c3cccc([N+](=O)[O-])c3O)c(=O)n2C1c1cc(OC)c(OC)c(OC)c1 (centres undefined),6,0,58*,8
COc1cc(N=Nc2ccccc2C(=O)O)ccc1O,0,0,12,3
N#Cc1cc2c(nc1SCC(=O)Nc1sc3c(c1C#N)CCC3)CCC2,13,0,21,7
CN1CCN(CC(=O)n2c3c(c4ccccc42)CCCC3)CC1,-64*,2,-72,9
CC(C)OC(=O)/C(=C\c1cccnc1)NC(=O)c1ccccc1,-1,1,-10,2
COc1cccc(Nc2nnc(SCC(=O)Nc3sccc3C(N)=O)s2)c1,-2,1,-6,24
CC(=O)c1cccc(NC(=S)N2CCN(CCN3C(=O)c4cccc5cccc(c45)C3=O)CC2)c1,20,2,6,1
CCOc1cccc2sc(NC(=O)CCS(=O)(=O)c3ccccc3)nc12,2,-2,3,57*
Cc1ccnc(N2CCCC(C(=O)NCc3cccs3)C2)n1 (centres undefined),-66*,0,-72,3
Cc1sc(NC(=O)c2sc3nc4c(C)cccc4cc3c2N)c(C#N)c1C,-4,-3,-15,-2
CCCCCCCCCCCC(=O)c1c(O)cccc1O,20,-2,51*,2
COc1cccc(-c2nn(C)c3sc(C(=O)NCCCN(C)Cc4ccccc4)cc23)c1,8,-1,2,13
COc1cc(OC)cc(-c2cc(N)n(S(=O)(=O)c3cccc4nsnc34)n2)c1,·,2,·,55*
Cc1c(C(=O)Nc2ccccc2)sc2ncn(CC(=O)N3CCCCC3)c(=O)c12,-4,1,-7,19
CCc1ccc(-c2cn3c(n2)SCC3)cc1,20,2,51*,-2
Cc1nc(Cl)sc1C(=O)Nc1ccccc1Cl,0,2,14,-4
COc1ccc(C(CC(=O)N2CCCC2)c2ccc(F)cc2)cc1 (centres undefined),4,-1,-6,6
COC(=O)c1cc(S(=O)(=O)NCc2ccc(F)cc2)cn1C,-53*,1,-63,-1
Cc1ccc(OCC(=O)N2CCc3ccccc3C2)c(Br)c1,59,3,76*,0
CCc1nnc(NC(=O)c2nc(S(=O)(=O)Cc3ccc(C)cc3)ncc2Cl)s1,-60*,-12,-63,-2
Cc1ccc2c(c1)c(C1=c3ccccc3=NC1=O)c(O)n2C,125,4,195*,66*
CCOC(=O)c1c(C)[nH]c(C(=O)OCC(=O)N2CCN(S(=O)(=O)c3ccccc3)CC2)c1C,-4,0,-7,2
Cc1cccnc1NC(=S)Nc1ncccc1C,25,6,49,-1
SMILES,HSF1 inhib,GAA850 FXN act,HSF1 activator,AHR act
Cc1ccc(C(=O)Nc2ccc(C(=O)N/N=C/c3c[nH]c4ccccc34)cc2)cc1,8,-1,28,21
COc1cccc(CN(C)C(=O)c2cc(S(=O)(=O)NCc3ccccc3)ccc2C)c1OC,6,1,13,4
CCCCOC(=O)c1ccc(OC(=O)c2cccnc2)cc1,9,0,14,3
COc1ccc(Cc2nnc(-c3cccc(C)c3)o2)cc1OC,3,1,2,49*
CN(C)c1ccc(N=Cc2nc(-c3ccccc3)oc2OC(=O)c2cccc(Cl)c2)cc1,11,5,9,60*
Cc1ccc(Cl)cc1N1CCN(C2CCCCC2NS(=O)(=O)c2ccccc2)CC1 (centres undefined),43,2,76*,1
Cc1ccccc1-c1cnn(-c2cccc([N+](=O)[O-])c2)c1N,3,0,9,-3
COc1ccc(Cn2c(C3CC3)nc3ccc(NC(C)=O)cc3c2=O)cc1,29,5,51*,26
Cc1ccc(-c2nnn(CC(=O)N(C)C3CCCCC3)n2)o1,-7,-1,-10,4
CCc1c(C(=O)Nc2nnc(C3CC3)s2)csc1C,4,4,7,67*
COc1ccc(N/N=C(\C=N\O)C(=O)c2ccc(OC)cc2)cc1,-3,-3,0,48*
COc1ccccc1NC(=O)Cn1ncc2c1-c1ccccc1OC2,1,-1,2,59*
c1ccc(-c2nc(NCc3cccnc3)c3oc4ccccc4c3n2)cc1,55,2,76*,36
COc1ccc(CNC(=O)[C@]2(C)CCC[C@@]3(C)C4CC[C@@]5(C)C[C@]4(CCC32)CC5=O)cc1 (some centres undefined),·,-1,·,2
O=C(CCNC(=O)c1ccco1)Nc1ccc(SC(F)F)cc1,7,-1,-1,4
O=C(Nc1nc2c(Cl)c(Cl)ccc2s1)C1CC1,3,0,22,48*
Fc1cc(F)c2nc(Nc3nc4cc5c(cc4s3)OCO5)sc2c1,36,4,47,38
COc1ccc(C(=O)NNC(=S)NC(=O)c2cccs2)cc1,-74*,0,-72,5
O=C(N/N=C/c1c[nH]c2ccccc12)c1cccs1,52,2,34,44
COC(=O)CC(NS(=O)(=O)c1cccs1)c1cccc2ccccc12 (centres undefined),-9,-3,4,2
O=S(=O)(Nc1cc(Sc2cccc3cccnc23)c(O)c2ccccc12)c1ccccc1,204,·,204*,·
CCCSc1nnc(CNS(=O)(=O)c2ccc(C)cc2)n1C,-61*,1,-66,2
Cc1cccc(C(=O)Nc2ccc(C(=O)/C=C/c3cccnc3)cc2)c1,120,15*,163*,3
O=S(=O)(c1cccc(-c2nnc(SCc3nc4ccccc4s3)o2)c1)N1CCOCC1,54,3,54*,20
CC[N+](C)(C)Cc1ccccc1Br,-5,-1,-14,-2
SMILES,HSF1 inhib,GAA850 FXN act,HSF1 activator,AHR act
CC1(C)CC(=O)c2sc(NC(=O)c3ccccc3)nc2C1,17,·,54*,6
Cc1ccccc1NC(=O)CCCSc1nc2ccccc2s1,-11,-4,-13,7
Cc1cc(-c2ccc(Br)s2)nc(-n2cccc2)n1,3,-1,1,·
COc1ccc(-c2cc(=O)c3cc(F)ccc3[nH]2)cc1,3,3,8,18
c1ccc(COc2ccc(OCCn3cncn3)cc2)cc1,11,4,26,10
CN(C(=O)c1nn(C)c2c1CSc1ccccc1-2)c1ccccc1Cl,-4,0,2,21
Cc1ccc2oc(C(Cl)(Cl)Cl)cc(=O)c2c1,45,-2,52*,3
Cc1ccc(SCc2ccc(C(=O)N3CCCC3)cc2)cc1,37,3,58*,0
COc1cccc(C2C3=C(CCCC3=O)Nc3nc(-c4cc(OC)c(OC)c(OC)c4)nn32)c1 (centres undefined),-7,1,2,31
Cc1cccc(OCc2ccc(C(=O)N3CCOCC3)o2)c1,9,-1,17,2
Clc1ccc(Nc2ccc(Cl)nn2)cc1,-55*,2,-65,-6
C/C=C(/C)C(=O)O[C@@H]1c2cc3c(c(OC)c2-c2c(cc(OC)c(OC)c2OC)[C@@H](OC(C)=O)[C@@H](C)[C@H]1C)OCO3,6,-1,9,-1

# From PubChem
